# From PubChem
# In the library only some 11% were active in any assay of this set; here they are far more common.
# USP30 block: inhibitors of human USP30 deubiquitinase; 47,000 compounds, 5.3% hits; purified USP30, Ub-rhodamine cleavage fluorescence; inhibition, % at 25 µM; Ubiquitin carboxyl-terminal hydrolase 30 (Homo sapiens), Q70CQ3; AID 1645860, 2021
# USP28 inh: inhibitors of human USP28 deubiquitinase; purified USP28, Ub-rhodamine cleavage fluorescence, 30 min; 47,000 compounds, 3% hits; Ubiquitin carboxyl-terminal hydrolase 28 (Homo sapiens), Q96RU2; inhibition, % at 25 µM
# USP17 block: inhibitors of human USP17 deubiquitinase | Ubiquitin carboxyl-terminal hydrolase 17-like protein 5 (Homo sapiens), A8MUK1 | purified USP17, Ub-rhodamine cleavage fluorescence, 3 h | inhibition, % at 50 µM | 47,000 compounds, 6.5% hits
# OTUD3 block: inhibitors of human OTUD3 deubiquitinase; OTU domain-containing protein 3 (Homo sapiens), Q5T2D3; AID 1645858, 2021; 47,000 compounds, 0.7% hits; purified OTUD3, Ub-rhodamine fluorescence, 2 h; inhibition, % at 25 µM
# Target sequence (Q5T2D3 whole entry, looked up, the tested form may be a part): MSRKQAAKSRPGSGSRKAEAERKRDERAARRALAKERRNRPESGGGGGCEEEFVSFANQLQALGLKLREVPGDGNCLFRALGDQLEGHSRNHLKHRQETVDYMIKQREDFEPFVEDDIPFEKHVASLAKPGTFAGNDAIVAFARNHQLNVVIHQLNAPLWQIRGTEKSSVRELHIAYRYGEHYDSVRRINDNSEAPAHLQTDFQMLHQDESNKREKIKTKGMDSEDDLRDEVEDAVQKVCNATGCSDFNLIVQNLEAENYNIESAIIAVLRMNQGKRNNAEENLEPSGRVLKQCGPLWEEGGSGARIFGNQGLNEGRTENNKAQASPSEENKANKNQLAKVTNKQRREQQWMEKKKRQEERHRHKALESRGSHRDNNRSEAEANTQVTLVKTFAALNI
# Numbers stand for hits; i = inactive; nt = not tested or not shown. Cut-off read from the data, not from the text of the source: active = inhibition above about 30%; inactive = the rest.
SMILES,USP30 block,USP28 inh,USP17 block,OTUD3 block
COCCN(C(=O)CCC(=O)Nc1ccccn1)C(C(=O)NC1CCCCC1)c1ccc(OC)cc1 (stereo not drawn),i,i,i,i
Cc1cccc(OCC(=O)N(c2nc3ccccc3s2)c2ccccc2C)c1,i,i,i,i
Cc1cccc2cc3c(nc12)N(C(=O)C1CC1)CC3,i,i,35,i
CCOc1ccc(-c2cc3c(=O)n(CC(=O)Nc4ccccc4OC)ccn3n2)cc1,i,i,i,i
COc1cccc(/C=C/c2nc(C#N)c(N3CCN(C(=O)c4cccs4)CC3)o2)c1,52,i,i,i
COc1ccc(S(=O)(=O)N2CCCC2)cc1C(=O)NCc1ccc2c(c1)OCO2,i,35,i,i
COc1ccc(-c2nnc(SCc3ccc(C#N)cc3)o2)cc1,46,i,i,i
O=C(CCCCn1c(=O)c2ccccc2n(Cc2ccccc2F)c1=O)NCCc1ccccc1,i,i,55.6,i
CCCn1c(=O)c2nscc2n(CC(=O)Nc2ccc(F)c(F)c2)c1=O,i,i,i,i
COc1ccc(C2(C(=O)N3CCC(Nc4nc5c(c(=O)[nH]4)CCCC5)CC3)CC2)cc1,i,i,i,i
COc1cccc(OCCCn2c(C(C)NC(=O)c3ccco3)nc3ccccc32)c1 (stereo not drawn),i,i,51,i
COc1ccc(-c2cc3c(=O)n(CC(=O)NCCCN4CCCC4=O)ncn3n2)cc1,i,i,i,i
Cc1ccc(-c2nc3c(c(SCC(=O)NCc4ccco4)n2)COC(C)(C)C3)cc1,i,i,41,i
CCN1C(=O)COc2ccc(-c3noc(-c4ccnn4C)n3)cc21,i,i,i,i
O=C1CC(c2ccccc2)N(C(=O)c2cc(C3CC3)[nH]n2)CCN1 (stereo not drawn),i,i,i,i
Cc1nn(C)c2c1[C@@H](c1ccc(F)c(Br)c1)[C@H](NC(=O)c1ccccc1)C(=O)N2,i,70.6,i,i
CC(C)(C)c1cc(C(=O)N2CCCC2c2ccncn2)n[nH]1 (stereo not drawn),i,i,nt,i
COc1ccc(S(=O)(=O)N2CCN(C(=O)c3cccnc3)CC2)cc1,i,i,i,i
COCCn1cnc2nnc3ccc(C(=O)NC4CCCC4)cc3c21,i,i,i,i
COC(=O)c1ccc2c(=O)n(CCCCCC(=O)NCc3cccc(Cl)c3)c(=O)[nH]c2c1,62,i,31,i
N#Cc1cccc(C(=O)NCC2(O)CCc3ccccc32)c1 (stereo not drawn),i,i,i,i
CCN1CCN(CCCN2C(=O)C3C(C(=O)Nc4ccc(C(C)C)cc4)C4C=CC3(O4)C2C(=O)NC2CCCCC2)CC1 (stereo not drawn),i,i,i,i
O=C(COc1ccc2ccccc2c1)NCc1nnnn1-c1ccc(F)c(F)c1,i,i,48,i
Cc1ccc(-n2ncc3c2ncn2nc(C(C)(C)C)nc32)cc1C,i,i,i,i
Clc1ncc(CN2CCc3ccccc3C2)s1,i,38,i,i
SMILES,USP30 block,USP28 inh,USP17 block,OTUD3 block
O=C(CSc1nncc2ccccc12)Nc1ccc2c(c1)OCO2,57,i,i,i
COc1ccc(C(=O)C2CC(=O)Nc3c2c(C)nn3-c2ccc(Br)cc2)cc1 (stereo not drawn),i,i,58,i
CN1[C@@H](CCC(=O)N2CCN(c3ccccn3)CC2)CNC(=O)[C@@H]2[C@H]1CCN2Cc1ccc(CO)o1,i,i,i,i
COc1ccc(COc2ncnc3sc(C)c(C)c23)cc1F,i,i,i,i
COc1ccc(-c2cn3c(-c4ccccc4)c(-c4ccccc4)nc3n2CCc2ccccc2)cc1,i,i,i,i
CCOc1ccccc1-c1nc(-c2cn(Cc3ccc(F)cc3)nn2)no1,58,i,64,i
COc1cc2c(=O)n(Cc3ccccc3)c(=O)n(CC(=O)N3CCCc4ccccc43)c2cc1OC,33.8,i,i,i
Cc1cc(C)c(NC(=O)COc2nncc3ccccc23)c(C)c1,i,i,i,i
O=C(Cc1ccccc1F)NCc1noc(-c2ccccc2)n1,i,i,nt,i
Clc1cccc(-c2noc(-c3ccsc3)n2)c1,i,i,i,i
Cc1ccc(NC(=O)c2oc3ccccc3c2NC(=O)COc2ccc(C)cc2)cc1,i,i,i,i
Cc1nc(C(=O)Nc2cccc(Cl)c2Cl)nn1-c1cc(Cl)cc(Cl)c1,i,i,71,i
COc1ccc(NC(=O)c2oc3ccccc3c2NC(=O)Cc2cccc(C)c2)c(OC)c1,i,i,i,i
O=c1c2ccccc2c(-c2nc(-c3cccnc3)no2)cn1-c1ccc(F)cc1,i,i,i,i
CCN(CC)C(=O)Cn1cc(S(=O)(=O)Cc2c(F)cccc2Cl)c2ccccc21,37.7,i,i,i
c1cnn(CC2CCCN2Cc2nc(C3CC3)no2)c1 (stereo not drawn),i,i,i,i
O=C(Nc1ccc(F)c(F)c1)c1ccc(-c2cncnc2)nc1,i,i,i,i
COc1ccc(-c2cc3c(=O)n(CC(=O)Nc4ccccc4Cl)ccn3n2)cc1,i,i,55,i
O=C(Cn1ccc2ccn(Cc3ccccc3)c2c1=O)Nc1ccccc1Cl,i,i,33,i
CCN(CC)C(=O)Cn1cc(C(=O)C(=O)NCc2ccccc2Cl)c2ccccc21,45.5,i,i,i
CCCNC(=O)N(C)c1nc2c(s1)CN(Cc1ccccc1)C2=O,i,i,i,i
Cc1ccc(NC(=O)C2=NOC3(CCNC3)C2)cc1 (stereo not drawn),i,i,i,i
O=C(NC(c1ccccc1)c1nnc(-c2ccccc2)o1)c1ccccc1Cl (stereo not drawn),32,i,39,i
O=C(c1ccc(F)cc1)N1CCN(c2ncnc3c2nnn3Cc2ccccc2)CC1,nt,nt,i,i
Cc1cc(C)c2nc(N3CCCC(C(=O)NCc4cccc(F)c4)C3)sc2c1 (stereo not drawn),37,i,i,i
SMILES,USP30 block,USP28 inh,USP17 block,OTUD3 block
CC(=O)c1ccc(NC(=O)CN(CC(=O)Nc2ccc(C(C)=O)cc2)S(=O)(=O)c2ccc(C)cc2C)cc1,i,i,32,i
Cc1ccc(NC(=O)CC2C(=O)N(Cc3cccnc3)c3nc4ccccc4n32)c(C)c1 (stereo not drawn),i,i,39,i
O=C(Nc1ccc(Cn2cncn2)cc1)c1ccc2c(c1)OCO2,i,45,i,i
O=C(Nc1ccccc1F)N1CCN(c2cc(-c3ccncc3)[nH]n2)CC1,i,i,i,i
CN(Cc1ccccc1)S(=O)(=O)c1ccc(S(=O)(=O)N2CCN(C(=O)c3cccnc3)CC2)cc1,74,i,i,i
CCc1ccc(NC(=O)CCNc2cc(C)nc3nc(-c4cccnc4)nn23)cc1,i,i,34,i
O=C(NC(c1ccccc1)c1ccccc1)c1ccc(Cl)c(S(=O)(=O)N2CCc3ccccc32)c1,i,i,i,i
CC1CS(=O)(=O)N(c2ccc(C(=O)Nc3ccc4c(c3)OCCO4)cc2)C1=O (stereo not drawn),i,79,56,i
COc1ccc2[nH]c(=O)c(CN(C)C(=O)c3ccc([N+](=O)[O-])cc3)cc2c1,i,i,46,i
